The values that follow come from PubChem BioAssay (NCI).

Among the test systems are BT-549 breast; MDA-MB-435 melanoma; SW-620 colon; MCF7 breast; HCC-2998 colon; KM12 colon; HCT-116 colon.
What all share (test): NCI-60 one-dose screen, 48 h (100 = growth as untreated, 0 = no growth, -100 = all killed)
Holding throughout (conditions): 10 µM

Each structure is given as a SMILES string. This is part of a sample that, as a whole, favours compounds with a hit. Of some 83,000 tested, about 20% had one in any assay.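 Method: cells in 96-well plates; compound added at one concentration; 48 h incubation; percent growth measured; values under 10 scored active.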 A number with no mark means an inactive call. Calls of active or inactive are those of the source.

In the case of `COc1cc(-c2nc(-c3nnc(-c4ccccc4Cl)o3)c3ccccn23)cc(OC)c1OC`, the growth is 89.5% in the experiment with BT-549 breast; 100% in the experiment on MDA-MB-435 melanoma; 104% in the experiment on SW-620 colon; 81.9% in the experiment with MCF7 breast; 94.7% with HCC-2998 colon; 80.5% in the experiment on KM12 colon.
On to `COC(=O)C(=C\c1ccc2c(c1)OCO2)/C(=C/c1ccc2c(c1)OCO2)C(=O)OC`, for which the growth with BT-549 breast was 95.5%; in the experiment on MDA-MB-435 melanoma, 104%; with SW-620 colon, 110%; in the experiment on MCF7 breast, 96.9%; in the experiment with HCC-2998 colon it was 94.6%; in the experiment on KM12 colon it was 102%.
Regarding `O=c1[nH]c(-c2ccc(Cl)cc2)nc2sc3c(c12)CCCC3`, the growth in the experiment with BT-549 breast is 92.3%; with MDA-MB-435 melanoma it was 93.2%; with SW-620 colon, 58.8%; in the experiment on MCF7 breast, 36%; in the experiment with HCC-2998 colon it was 109%; with KM12 colon it was 97.6%.
Take `Nc1c(C(=O)Nc2cccc(F)c2)sc2nc3c(cc12)C(=O)CCC3`: the growth with BT-549 breast was 48.4%; in the experiment on MDA-MB-435 melanoma, -43.8% (active); with SW-620 colon it was 31.1%; in the experiment with MCF7 breast, 11.9%; with HCC-2998 colon, 23.4%; in the experiment on KM12 colon it was 28.9%.
With `COc1cc2cc3c(nc2cc1OC)CCN3Cc1ccc(NC(=O)Nc2ccc(F)cc2F)cc1`, the growth in the experiment with BT-549 breast was 76.7%; in the experiment on MDA-MB-435 melanoma it was 89%; in the experiment with SW-620 colon, 100%; in the experiment on MCF7 breast, 81.3%; in the experiment with HCC-2998 colon, 85.1%; in the experiment on KM12 colon, 87.2%.
For `C#Cc1ccc(-n2c(/C=C/c3ccc(O)cc3)nc3ncccc3c2=O)cc1`, the growth is 74.9% with BT-549 breast; -45.5% (active) in the experiment with MDA-MB-435 melanoma; 34.5% with SW-620 colon; 10.5% with MCF7 breast; 93% in the experiment with HCC-2998 colon.
Turning to `CC1=C(N2CCOCC2)C(N2CCOCC2)=C(C)C(=O)C1=O`, the growth in the experiment on BT-549 breast was 110%; with MDA-MB-435 melanoma, 103%; in the experiment with SW-620 colon it was 105%; in the experiment on MCF7 breast, 92.5%; in the experiment on HCC-2998 colon, 109%; with KM12 colon it was 105%.
Regarding `CCOCC(=O)C(C#N)c1ccc(Cl)c(Cl)c1` (centres undefined), the growth is 104% with BT-549 breast; 92.8% in the experiment on MDA-MB-435 melanoma; 102% in the experiment with SW-620 colon; 92.2% in the experiment on MCF7 breast; 106% with HCC-2998 colon; 107% in the experiment with KM12 colon.
Take `FC(F)(F)c1ccc(-c2cnc(Cl)nc2N2CCC3(CC2)OCCO3)cc1`: the growth is 97.1% in the experiment on BT-549 breast; 101% with MDA-MB-435 melanoma; 103% with SW-620 colon; 98.9% in the experiment on MCF7 breast; 102% in the experiment on HCC-2998 colon; 96.3% in the experiment on KM12 colon.
As to `O=C(O)CN1C(=O)c2cccc3cccc(c23)C1=O`, the growth with BT-549 breast was 104%; in the experiment with MDA-MB-435 melanoma, 104%; with SW-620 colon it was 106%; in the experiment with MCF7 breast, 87.4%; with HCC-2998 colon, 103%; in the experiment on KM12 colon it was 107%.
In the case of `COc1ccc(C2=NN(C(=O)c3ccc(S(C)(=O)=O)cc3)C(c3ccc(OC)c(OC)c3)C2)c(OC)c1` (centres undefined), the growth with BT-549 breast was 91.6%; in the experiment with MDA-MB-435 melanoma it was 108%; in the experiment on SW-620 colon, 105%; in the experiment on MCF7 breast, 98.7%; with HCC-2998 colon, 102%; in the experiment with KM12 colon it was 100%.
For the compound `CSCCCNC(=O)c1ccc2c(c1)/C(=C/c1[nH]c(C)cc1C)C(=O)N2`, the growth was 9.33% (active) in the experiment with BT-549 breast; 13.4% in the experiment on MDA-MB-435 melanoma; 28.9% in the experiment on SW-620 colon; 3.75% (active) in the experiment on HCT-116 colon; 30.3% in the experiment with HCC-2998 colon.
On to `Cc1cccc2c1O/C(=C\c1ccc([N+](=O)[O-])o1)C2=O`, for which the growth is -68.5% (active) in the experiment on BT-549 breast; -53.2% (active) with MDA-MB-435 melanoma; -68% (active) with SW-620 colon; -39.7% (active) with MCF7 breast; -67.4% (active) in the experiment with HCC-2998 colon; -34.2% (active) with KM12 colon.
Turning to `O=C(C[n+]1ccccc1)c1ccc2ccccc2c1`, the growth was 100% in the experiment with BT-549 breast; 102% in the experiment on MDA-MB-435 melanoma; 98.1% with MCF7 breast; 91.2% in the experiment with HCT-116 colon; 93.1% with KM12 colon.
For `O=C(CC(c1ccccc1)N1CCOCC1)c1ccccc1` (centres undefined) the same measures were 89.8%, 89.7%, 32.2%, 34.5% and 23%.
Take `COc1ccc(Nc2nc3ccc(NC(=O)NC4CCCCC4)cc3[nH]c2=O)cc1`: the growth in the experiment on BT-549 breast was 87.7%; in the experiment with SW-620 colon it was 108%; in the experiment on MCF7 breast, 83%; with HCT-116 colon, 102%; with HCC-2998 colon it was 104%; in the experiment with KM12 colon it was 87.1%.
`CCN(CCCCCCN1CC(=O)N(CCCCCCN(CC)Cc2ccccc2OC)CC1=O)Cc1ccccc1OC`: the growth was 87.8% in the experiment on BT-549 breast; 85.9% with MDA-MB-435 melanoma; 83.6% in the experiment on MCF7 breast; 37.6% in the experiment with HCT-116 colon; 65.5% with KM12 colon.
For the compound `O=C(Cc1csc2nc(-c3ccc(Cl)cc3)cn12)N/N=C/c1ccccc1O`, the growth is 62.6% with BT-549 breast; 67.4% with MDA-MB-435 melanoma; 42.5% with MCF7 breast; 36.6% in the experiment with HCT-116 colon; 36.5% in the experiment on KM12 colon.
Regarding `CC(=O)C1CCC2C3CC(F)C4=CC(=O)CCC4(C)C3C(O)CC12C` (centres undefined), the growth with BT-549 breast is 91.2%; in the experiment with SW-620 colon, 109%; with MCF7 breast it was 94.5%; in the experiment on HCT-116 colon, 89.9%; in the experiment with HCC-2998 colon, 105%.
As for `CCCCN(CCCC)CCCCCCCCC(O)c1cc2ccccc2c2ccccc12` (centres undefined), the growth in the experiment with BT-549 breast was 67.5%; with SW-620 colon, 66.6%; in the experiment with MCF7 breast, 28.7%; in the experiment with HCT-116 colon, 22.7%; with HCC-2998 colon it was 61.5%; with KM12 colon, 40.9%.
As to `CCCCCCCCCCCCC1C/C=C\CCCC(=O)O1` (centres undefined), the growth in the experiment on BT-549 breast is 127%; in the experiment on SW-620 colon it was 104%; in the experiment with MCF7 breast, 91.7%; with HCT-116 colon, 105%; in the experiment with HCC-2998 colon, 129%; in the experiment with KM12 colon, 112%.
